# Inconclusive results are not listed. Activity calls are given as the source filed them. Calls come from the whole dose curve.
# How the values were obtained:
# [1] = qHTS for identification of novel therapeutic agents for treatment of microphthalmiaassociated transcription factor (MiT) renal cell carcinoma (RCC) (AID 1963991); conditions: CellTiter-Glo, 48 h; for z-score: stronger effect = lower value
# How it was run: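 Viability of three TFE3-fusion renal carcinoma lines measured by CellTiter-Glo after 48 h treatment with each of 1912 compounds at 11 concentrations. Responses scaled between DMSO (100%) and empty wells (0%) before curve fitting.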
# [2] = qHTS drug screen for cell cycle checkpoint inhibitors in PARPi-resistant BRCA-mutant ovarian cancer cell lines. (AID 1963452); conditions: PEO1/OlaR viability, CellTiter-Glo luminescence, 96 h; for Z-AUC: stronger effect = lower value
# How it was run: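 PEO1, PEO4 and PEO1/OlaR ovarian cancer cells, 600 per well, exposed 96 h at 37C to a dilution series. Viability read by CellTiter-Glo luminescence, normalized to DMSO and empty wells; activity summarized as Z-AUC.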
# [3] = TFE3-RCC UOK109 viability, measured here: UOK109 Z-AUC
# [4] = TFE3-RCC viability, measured here: UOK124 Z-AUC
# [5] = TFE3-RCC viability, measured here: UOK145 Z-AUC
# Potency is the fitted concentration of half-maximal effect.
SMILES,"z-score [1, 3]","z-score [1, 4]","z-score [1, 5]",Potency [2],Z-AUC ([2]; measured here: PEO1 parental Z-AUC),Z-AUC ([2]; measured here: PEO4 Z-AUC),"Potency ([1]; TFE3-RCC UOK109 viability, active = Z-AUC below -0.8 in all three lines)"
Nc1nc(=O)n([C@H]2CSC(CO)O2)cc1F (stereo partly specified),0.159,0.427,0.298,,,,
Cn1cc(CNCC2CCN(c3ncc(C(=O)NO)cn3)CC2)c2ccccc21,-1.71,-4.28,-1.68,195 nM (active),-1.95,-1.89,166 nM (active)
CC(C)(C)[C@H](NC(=O)c1ccc(N)c(Cl)c1)C(=O)N1CCC[C@@H]1C(=O)N[C@H](C#N)CC(=O)O,1.53,2.68,2.13,,,,
O=C(O)[C@H](CC(=O)N1C[C@@H]2CCCC[C@H]2C1)Cc1ccccc1,0.946,0.446,0.344,,,,
